High-throughput results as filed in PubChem BioAssay.
Tg IFNy HTS – blocks Toxoplasma gondii growth in the presence of IFN-gamma | AID 1259416 | Toxoplasma gondii growth in IFN-gamma-treated host cells; stronger effect = lower value | 69,000 compounds, 3.8% hits | activity change, negative = inhibition, % (test concentration not listed); in the data active = activity change below about -70%, passing the limit was not always enough;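 also: host cells are HeLa cells infected with Toxoplasma gondii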
An asterisk follows results filed as active; i = inactive; ! = not active in a repeat. Only a selection was taken, and hits are over-represented in it overall.

SMILES	Tg IFNy HTS
CN=C(NC#N)Nc1ccc(C2=NNC(=O)CC2C)cc1 (centres undefined)	14.0
c1ccc(-c2cccc(CN3CCCC3c3ccccn3)c2)nc1 (centres undefined)	3.7
CS(=O)(=O)c1ccc(-c2ccnc3c(C(F)(F)F)cccc23)cc1	-7.4
NS(=O)(=O)c1ccc(NC(=O)c2ccc(-c3cc(Cl)ccc3Cl)o2)cc1	-100.3*
COc1cccc(-c2ccc3c(c2)O[C@@H](CN(C)Cc2cccnc2)[C@H](C)CN([C@@H](C)CO)S3(=O)=O)c1	-95.2*
COc1cccc(-c2cc(CN3Cc4ncccc4C3=O)no2)c1	0.0
CCN(CC)c1ccc(C(=C2C=CC(=[N+](CC)CC)C=C2)c2ccccc2)cc1	-74.1*
Cc1nc2c(n1C)CN(C(=O)Cc1c(F)cccc1Cl)CC2	-41.9
Cc1ccc(-n2ncc3c(-n4nc(C)cc4NC(=O)C4CCCC4)ncnc32)c(C)c1	-105.9*
O=C(CCc1ccc2nc(-c3ccccc3)[nH]c2c1)N1CCC(N2CCCCC2)CC1	35.1
CCN(CC)c1ncnc2c1cnn2CC(=O)NC1CCCC1	280.3
CN1CCCC(CN2c3ccccc3Sc3ccccc32)C1 (centres undefined)	16.3
NC(=O)CN1CCOCCOCCN(CC(N)=O)CCOCC1	-70.5*
C[C@]12CCC3c4ccc(O)cc4CCC3C1CC[C@@H]2OC(=O)CCC1CCCC1 (some centres undefined)	-72.1*!
COc1cc(C)c(C(c2ccc(N(C)C)cc2)c2ccc(N(C)C)cc2)cc1C	-96.7*
C[C@H]1CN([C@@H](C)CO)S(=O)(=O)c2ccc(C#CC(C)(C)O)cc2O[C@@H]1CN(C)Cc1ccc(F)cc1	-1.9
O=C(Cc1ccc(Cl)cc1)N1CC2(CCN(Cc3cccc(Cl)c3)CC2)C1	-25.7
O=C(CCCOc1ccc(Cl)cc1Cl)NCc1ccccn1	13.4
Cc1cc(C#N)cc(C)c1Oc1nc(Nc2ccc(C#N)cc2)nc(N)c1Br	-85.6*
COCCN(CCOC)C(=O)c1ccc2ccc(N3CCC(C)CC3)n2c1	-88.3*
CCCCN(C(=O)c1cc2cccnc2n(Cc2ccc(Cl)cc2)c1=O)c1ccccc1	2.2
O=C(Nc1ccc2c(c1)OCCO2)c1ccc2nsnc2c1	i
Cc1ccc(CN(Cc2ccncc2)Cc2ccnc(N3CCCC3)n2)cc1	-18.9
Cc1ccc(-n2[nH]c(C)c(CC(=O)O)c2=O)cc1	77.6
COc1ccc(C2(CNS(=O)(=O)c3ccccc3)CCCC2)cc1OC	-11.7
SMILES	Tg IFNy HTS
Cc1ccc(S(=O)(=O)N(C)Cc2nc(-c3ccccc3C)oc2C)c(C)c1	-13.3
CC(=O)[C@H]1CC[C@H]2[C@@H]3CCC4=CC(=O)CC[C@]4(C)[C@H]3CC[C@]12C	-88.4*
O=C(CCn1c2c(c3ccccc31)CCCC2)N1CCC(c2ccncc2)CC1	-3.8
COc1ccc(-c2nc(NCc3ccc(F)cc3)c3ccccc3n2)cc1	-56.2
O=C(c1cc2cccnc2n(Cc2ccccc2)c1=O)N1CCN(c2ccccc2F)CC1	-51.7
O=c1n(Cc2ccncc2)nc(C(F)(F)F)c2cccn12	10.5
C[C@@H]1CN([C@@H](C)CO)C(=O)c2cc(NC(=O)Nc3ccc4c(c3)OCO4)ccc2O[C@@H](C)CCCCO[C@@H]1CN(C)S(=O)(=O)c1ccccc1	i
Cc1nc(C(F)(F)F)nc(N2C[C@H]3C[C@H](O)[C@H](O)C[C@H]3C2)c1C	-12.6
N#Cc1ccc(-c2ccc3c(c2)[C@H]2[C@H](CCN2C(=O)C2CCCCC2)[C@H](CO)N3)cc1	-31.4
Cc1oc(-c2ccc(NC(=O)c3ccc(F)c(Cl)c3)cc2)nc1Cn1cccn1	-69.1
COc1ccc2c(c1)NC1(CCN(S(=O)(=O)c3ccc(F)cc3F)CC1)c1cccn1-2	23.5
CC(C)(C)c1ccc(C(=O)N2CCN(C(=O)c3ccc(C(C)(C)C)cc3)CC2)cc1	-49.3
CC(=O)NC(Cc1c[nH]c2ccccc12)C(=O)OCc1cc(C(F)(F)F)cc(C(F)(F)F)c1 (centres undefined)	15.2
COc1ccc(NC(=O)COc2nc(C)nc3ccccc23)cc1	17.6
CCCCOc1cc(C(=O)NCCN(CC)CC)c2ccccc2n1	-28.3
Cc1cnn(Cc2nc(-c3ccc(NC(=O)COc4ccccc4)cc3)oc2C)c1	-37.5
Cc1cc(C)cc(N2CCN(Cc3ccc4ncccc4c3)CC2=O)c1	-8.2
O=C(NCC(c1ccccc1)N1CCCCCC1)c1ncn[nH]1 (centres undefined)	-42.7
COc1ccc(OCc2nn3c(-c4cccs4)nnc3s2)cc1	-68.8
CNC(=O)CN1C(=O)CCC12CCCN(C(=O)C1CCCO1)C2 (centres undefined)	-8.9
COC(=O)[C@@]12OC[C@]34[C@H]([C@@H](O)[C@@H]1O)[C@@]1(C)CC(=O)C(=O)C(C)[C@@H]1C[C@H]3OC(=O)[C@H](OC(=O)/C=C(\C)C(C)C)[C@@H]24 (some centres undefined)	-88.8*
CCOc1ccc(-c2nc3c(s2)CN(S(=O)(=O)c2cccc(Cl)c2C)CC3)cc1	-65.2
Clc1ccc(C(Cn2ccnc2)OCc2ccc(Sc3ccccc3)cc2)c(Cl)c1 (centres undefined)	-78.2*
C=CC(=O)Nc1cccc(OC)c1	16.9
OC(c1ccccc1)C1CCN(CCc2ccccc2)CC1 (centres undefined)	17.6
SMILES	Tg IFNy HTS
Cc1ccc(-c2nc3c(s2)CN(S(=O)(=O)c2ccccc2C)CC3)cc1	-89.7*
O=C(CN1CCC(c2nc3ccccc3[nH]2)CC1)N1CCCc2ccccc21	-6.6
COc1ccc(-c2nc(C)c(CCNS(=O)(=O)c3ccc([N+](=O)[O-])cc3)s2)cc1OC	i
COc1ccc(/C=C/c2nn3c(-c4ccc(OC)c(OC)c4)nnc3s2)cc1	-100.9*
O=C(NC12CC3CC(CC(C3)C1)C2)c1cccnc1	6.0
O=C(CN1C(=O)CCc2cc(S(=O)(=O)N3CCCCC3)ccc21)NC1CCCc2ccccc21 (centres undefined)	-13.5
CCN(CC)C(=O)c1nc(-c2ccc(C)cc2)n2c1CCCCC2	-32.5
CCN(Cc1ccccc1F)C(=O)c1c[nH]c(=O)[nH]1	-1.8
CN1C(=O)CCc2cc(C(=O)N3CCCC3)ccc21	19.5
C=CCN1C(=O)C2(NCCc3c2[nH]c2ccc(F)cc32)c2ccccc21 (centres undefined)	57.1
Cc1ccc(CN2CCC[C@@]3(C(=O)N4CCOCC4)CN(c4ncccn4)C[C@H]3C2)s1	16.2
CCCC(=O)Nc1ccc2c(c1)CCC(=O)N2CCC	58.9
Clc1cccc(-c2nnc(-c3nc(NCc4ccco4)c4ccccc4n3)o2)c1	-69.2
Cc1ccc(CN(C)C(C)c2nc(C)sc2C)o1 (centres undefined)	-1.5
COc1ccc(-n2ncc(NC(=O)Nc3ccc(OC(F)(F)F)cc3)c2C)cc1	33.3
CC(C)c1cc(C2CCN(C(=O)c3ccc(Cn4cnnn4)cc3)CC2)[nH]n1	-2.8
CO[C@H]1/C=C\C=C(/C)C(=O)NC2=CC(=O)C(NCCN(C)C)=C(C[C@@H](C)C[C@H](OC)[C@H](O)[C@@H](C)/C=C(\C)[C@@H]1OC(N)=O)C2=O	-81.8*!
COCCc1noc(C2CCCN(C(=O)c3cnn4c3CCCC4)C2)n1 (centres undefined)	68.5
Clc1ccc(C(Cn2ccnc2)OCc2c(Cl)cccc2Cl)c(Cl)c1 (centres undefined)	-69.7
CCOc1ccc(CNCc2cccs2)cc1OCC	2.8
CC(=O)N1CC(=O)N(c2cnn(C)c2)CC12CCN(CC1CCOCC1)C2 (centres undefined)	-38.8
